FXIa mix inh: FXIa protease inhibitors in compound pools, primary screen, biochemical, 10-compound mixtures | actives 0.19% (n = 62,000) | inhibition, % at 5 µM | AID 680, 2007 | purified FXIa, fluorogenic substrate, pooled mixtures;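 further: each value is inhibition by a whole ten-compound pool holding the compound; 0% = enzyme with no mixture and 100% = wells lacking enzyme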
BAP1 inh: inhibitors of BAP1 deubiquitinase, primary screen, biochemical, Ub-AMC fluorescence, kinetic | Ubiquitin carboxyl-terminal hydrolase BAP1 (Homo sapiens), Q92560 | recombinant BAP1, Ub-AMC hydrolysis fluorescence kinetic; active compounds read low | activity remaining (% of control), % at 20 µM | actives 0.48% (n = 72,000);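 active means activity remaining at or below 50% of control, provided the compound also passes the data quality filters; inactive means the rest, including low values that fail the filters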;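 further: 100% = DMSO wells rate and 0% = substrate alone blank rate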
Target sequence (Q92560 whole entry, looked up): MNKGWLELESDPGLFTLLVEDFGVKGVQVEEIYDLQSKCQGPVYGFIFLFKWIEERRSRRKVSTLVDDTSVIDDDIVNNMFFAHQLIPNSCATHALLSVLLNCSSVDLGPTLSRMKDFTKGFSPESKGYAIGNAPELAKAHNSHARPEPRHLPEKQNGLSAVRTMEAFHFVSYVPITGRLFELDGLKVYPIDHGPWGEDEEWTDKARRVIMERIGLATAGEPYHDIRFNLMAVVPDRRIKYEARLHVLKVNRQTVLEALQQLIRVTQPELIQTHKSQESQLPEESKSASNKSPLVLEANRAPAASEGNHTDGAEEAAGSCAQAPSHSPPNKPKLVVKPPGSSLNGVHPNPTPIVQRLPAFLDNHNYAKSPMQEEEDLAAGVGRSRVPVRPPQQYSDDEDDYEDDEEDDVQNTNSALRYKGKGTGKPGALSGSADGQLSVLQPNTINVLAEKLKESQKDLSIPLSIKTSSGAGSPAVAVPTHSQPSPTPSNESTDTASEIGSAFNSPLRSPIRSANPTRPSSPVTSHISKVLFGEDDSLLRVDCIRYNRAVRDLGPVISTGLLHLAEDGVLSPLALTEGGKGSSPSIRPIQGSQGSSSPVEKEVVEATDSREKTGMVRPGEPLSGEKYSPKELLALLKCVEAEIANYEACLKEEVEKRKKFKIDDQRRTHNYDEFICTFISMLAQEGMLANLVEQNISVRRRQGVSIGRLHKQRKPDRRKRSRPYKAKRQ
FXIIa mix inh: human factor XIIa inhibitors, primary screen, biochemical, pooled compound mixtures, fluorogenic substrate. Coagulation factor XII (Homo sapiens), P00748. purified FXIIa. inhibition, % at 5 µM. actives 0.2% (n = 62,000). AID 684, 2007;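 further: 0% = enzyme without compound and 100% = no enzyme blank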
Cathepsin G inh: human cathepsin G inhibitors, primary screen, biochemical, pooled compound mixtures, AMC fluorescence | P08311 | purified enzyme, AMC-tetrapeptide fluorescence | inhibition, % at 5 µM (by protocol) | actives 0.2% (n = 62,000);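 active means inhibition above 20% in each of the two mixture wells holding the compound; inactive means inhibition of 20% or less in either well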;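 further: 0% = enzyme control without mixture and 100% = blank lacking enzyme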
C1s inh: complement C1s protease inhibitors, primary screen, biochemical, 10-compound mixtures. purified C1s, fluorogenic AMC substrate, pooled mixtures. actives 0.16% (n = 62,000). Complement C1s subcomponent (Homo sapiens), P09871. AID 538, 2006. mean inhibition % of two 10-compound mixtures (active compounds read high), % at 5 µM (by protocol);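 active means inhibition above 20% in each of the two 10-compound mixture wells holding the compound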;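 further: 0% = enzyme wells lacking compound mixture and 100% = no-enzyme blank wells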
Calb biofilm kill: clotrimazole potentiators killing Candida biofilms, primary screen, with clotrimazole, Alamar Blue; C. albicans biofilm + clotrimazole; inhibition, % at 6 µM; actives 0.14% (n = 85,000); AID 834, 2007;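 active means inhibition above 20%; inactive means inhibition below 20%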;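 further: preformed 24 hr biofilms exposed to compound for 48 hr; 0% = biofilm without compound and 100% = blank killed by clotrimazole plus chlorhexidine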
BAP1 inh confirm: BAP1 deubiquitinase inhibitors, hit retest, confirmation, orthogonal assay, biochemical, Ub-ethyl ester substrate, HPLC readout; shares compounds with BAP1 inh; purified BAP1, Ub-ethyl ester hydrolysis; active compounds read low; % of control activity, % at 20 µM; actives 8% (n = 310);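 active means percent of control activity at or below 60%; inconclusive means HPLC trace unusable from injection failure or solvent front hiding peaks; inactive means the rest, plus ubiquitin peak ratio over a set limit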
Active calls of the source: *; i = inactive; ? = inconclusive; · = no result given. Rows were chosen to be rich in hits. Some 0.8% of all compounds tested hit in one or more screens of this group. Unless noted, no stated cut-off is given here; in the data, active means inhibition above about 20% (passing the limit was not always enough); inactive means the rest.

SMILES	FXIa mix inh	BAP1 inh	FXIIa mix inh	Cathepsin G inh	C1s inh	Calb biofilm kill	others
Cc1cccc(NC(=O)c2cnc3scc(C)n3c2=O)c1	6	51	6	-12	-19	-3
Cc1ccc(-c2ccc(CCC(=O)O)n2CC(=O)O)cc1	-11	·	2	-13	-58	1
Cn1cc(/C=N/n2cnc3scc(-c4ccccc4)c3c2=O)c2ccccc21	12	43*	3	-1	0	8	BAP1 inh confirm=91
Cc1noc(NS(=O)(=O)c2ccc(NC(=O)c3cnc4scc(C)n4c3=O)cc2)c1C	11	68	3	-2	-16	1
Cc1ccccc1NC(=O)c1c(-c2ccccc2)noc1C	-2	99	4	11	-1	7
C/C(N)=C(/C#N)C(=O)COC(=O)c1ccncc1	9	99	12	7	6	5
CCN(CC)c1ccc2c(c1)OC(N)=C(C#N)C2c1cccnc1 (configuration not stated)	7	86	6	3	3	·
CCn1c(CNc2ccccc2Cl)nnc1SCCN1CCCCC1	-3	100	-18	9	3	5
Cc1onc(-c2ccccc2Cl)c1C(=O)OCC(=O)Nc1ccc2c(c1)OCO2	1	55	2	-3	6	25*
COc1ccc(-c2cc(C(F)(F)F)n3nc(C(=O)NCc4ccco4)cc3n2)cc1	-6	40*	-15	-7	-30	9	BAP1 inh confirm=111
O=C(NCc1ccco1)C1CCN(c2nc3ccccc3n2Cc2ccc(F)cc2)CC1	24	99	-17	46	-26	9
Cc1ccc2c(SCC(=O)NCc3ccco3)nc(-c3ccc(F)cc3)nc2c1	3	47*	3	-18	-9	5	BAP1 inh confirm=61
O=C(NC12CC3CC(CC(C3)C1)C2)c1cc2nc(-c3ccco3)cc(C(F)(F)F)n2n1	0	48*	6	8	-1	4	BAP1 inh confirm=79
Cc1c(N2C(=O)c3ccc4c5c(ccc(c35)C2=O)CC4)c(=O)n(-c2ccccc2)n1C	-27	40*	6	2	-100	8	BAP1 inh confirm=65
Cc1ccc(Cn2nnc3c(=O)[nH]c(C4CCN(S(=O)(=O)c5cc(C)ccc5C)CC4)nc32)cc1	0	29*	11	1	1	12	BAP1 inh confirm=131
Cn1c(C(=O)N2CCCc3ccccc32)cc2c(=O)n3ccccc3nc21	10	45*	3	8	9	8	BAP1 inh confirm=110
Clc1ccc(OCc2nn3c(-c4ccco4)nnc3s2)c(Cl)c1	-8	42*	-11	-1	-47	-3	BAP1 inh confirm=106
Cc1cc(C)c(OCCOCCN2CCNCC2)c(C)c1	·	·	·	·	·	6
CCCCC(c1nnnn1C1CCCC1)N1CCN(C(=O)c2ccco2)CC1 (configuration not stated)	5	96	-7	9	18	-5
O=c1oc(-c2cc3ccccc3o2)nc2sc3c(c12)CCCC3	4	37*	1	-3	-40	·	BAP1 inh confirm=66
Cc1cccc(C)c1NC(=O)N1C2CCCC1CC(NC(=O)C(C)(C)C)C2 (configuration not stated)	-17	99	5	-6	-105	4
CCOC(=O)c1ccc(NC(=O)CSc2nc(C)cc(=O)[nH]2)cc1	14	28*	7	-5	-15	4	BAP1 inh confirm=?
CCOC(=O)N1CCN(C(=O)CN(Cc2ccccc2)S(=O)(=O)c2ccc(OC)c(Cl)c2)CC1	·	·	·	·	·	1
CCOC(=O)c1oc2ccccc2c1NC(=O)COc1ccc(F)cc1	3	47*	-16	4	0	11	BAP1 inh confirm=154
Cc1ccc2[nH]c(=O)c(CN(CCCN(C)C)C(=O)Nc3ccc(Cl)cc3)cc2c1	·	·	·	·	·	6
SMILES	FXIa mix inh	BAP1 inh	FXIIa mix inh	Cathepsin G inh	C1s inh	Calb biofilm kill	others
CCCCCSc1nc2c(cnn2-c2ccccc2)c(=O)[nH]1	2	45*	-3	10	15	3	BAP1 inh confirm=91
COC(=O)CSc1nnc(CNc2nc(-c3ccccc3)cs2)n1C	·	·	·	·	·	3
COc1ccc2c(c1)CCCN2C(N)=O	5	·	0	1	1	6
Oc1ccc(Br)cc1/C=N/n1cnc2ccccc21	4	34*	-14	0	-1	·	BAP1 inh confirm=130
Cc1ccc(CNC(=O)c2cccc(-n3cnnn3)c2)cc1	-4	87	-25	8	1	9
CCN1C(=O)/C(=C/N(C)c2ccccc2)OC1=S	6	74	-5	3	2	-2
CCOC(=O)c1c(NC(=O)CSc2nnc(CNc3ccc(F)cc3)o2)sc(C(C)=O)c1C	-6	43*	1	5	-17	6	BAP1 inh confirm=68
O=C(C1CCC(CNS(=O)(=O)c2cccc3cccnc23)CC1)N1CCCC1 (configuration not stated)	1	100	22*	-2	-32	8
Cc1ccc(-c2cc(C(=O)Nc3cc(C)ccc3C)[nH]n2)c(O)c1	9	75	4	1	-1	4
CCOC(=O)Cn1cnc2sc3c(c2c1=O)CCC3	2	56	57*	-8	-6	6
Cc1ccc(C(=O)N/N=C2\SCC(=O)N2c2cc(C)ccc2C)cc1	·	·	·	·	·	4
COc1ccc(OC)c(NC(=O)c2cc(-c3ccc(C)cc3O)n[nH]2)c1	6	46*	0	-1	0	7	BAP1 inh confirm=137
COc1ccc(OC)c(NC(=O)CSc2ncccn2)c1	·	·	·	·	·	-4
Cc1cccc2cc(CN(Cc3cccs3)Cc3nnnn3Cc3ccccc3)c(=O)[nH]c12	-1	49*	13	2	-43	·	BAP1 inh confirm=155
Cc1cc(NS(=O)(=O)c2ccc(NC(=O)c3cnc4scc(C)n4c3=O)cc2)nc(C)n1	10	48*	13	11	18	10	BAP1 inh confirm=92
Cc1cccc(-c2cc3nc4c(c(N5CCOCC5)n3n2)CCCC4)c1	6	43*	8	8	3	8	BAP1 inh confirm=118
Cc1cc(Nc2cccc(F)c2)n2nc(C)nc2n1	2	99	6	0	3	-17
COc1ccc(C2C(C(C)=O)=C(C)N=c3s/c(=C\c4ccco4)c(=O)n32)c(OC)c1 (configuration not stated)	12	46*	1	9	14	4	BAP1 inh confirm=76
Cc1ccc(N(CC(=O)N2CCN(c3ccc(F)cc3)CC2)S(=O)(=O)c2c(C)nn(C)c2C)cc1	6	96	-3	-1	-2	1
O=C(Nc1nccs1)c1ccc(S(=O)(=O)NCC2CCCCC2)cc1	4	55	9	7	7	5
CCCn1c2c(c(O)c(C(=O)Nc3ncccc3C)c1=O)CCCC2	8	32*	-26	10	14	0	BAP1 inh confirm=97

Compound activity as filed in PubChem.
